The term ΔTm denotes the change in melting temperature against a reference sample.

ΔTm data for 26 compounds are collected here from ChEMBL document CHEMBL5308504, “Tm Shift (DSF) assay results for EUbOPEN Chemogenomics Library” (2023).

Conditions in all cases: Compound concentration 20.0 uM, Protein concentration 2.0 uM, Result type QC Liability
Experiment [1] concerns the target Tyrosine-protein kinase ABL1 (Homo sapiens) (UniProt P00519).
Experiment [2] deals with Cyclin-dependent kinase 2 (Homo sapiens) (UniProt P24941).
Experiment [3] deals with Casein kinase I isoform delta (Homo sapiens) (UniProt P48730).
Chain of Casein kinase I isoform delta (Homo sapiens) (P48730 whole entry, looked up, canonical isoform): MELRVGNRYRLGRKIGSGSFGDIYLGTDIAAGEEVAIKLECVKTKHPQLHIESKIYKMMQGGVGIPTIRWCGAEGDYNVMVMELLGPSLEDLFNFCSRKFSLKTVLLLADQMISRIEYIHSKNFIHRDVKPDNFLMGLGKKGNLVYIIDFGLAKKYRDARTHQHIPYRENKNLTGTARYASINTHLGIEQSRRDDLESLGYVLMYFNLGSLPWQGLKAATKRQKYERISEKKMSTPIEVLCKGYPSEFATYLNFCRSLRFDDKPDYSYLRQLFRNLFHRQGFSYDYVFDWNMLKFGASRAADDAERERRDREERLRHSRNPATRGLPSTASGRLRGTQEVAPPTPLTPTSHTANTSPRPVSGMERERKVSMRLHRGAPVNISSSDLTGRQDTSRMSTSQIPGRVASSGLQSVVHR
Experiment [4] addresses Glycogen synthase kinase-3 beta (Homo sapiens) (UniProt P49841).
Experiment [5] concerns the target Mitogen-activated protein kinase 1 (Homo sapiens) (UniProt P28482).
In experiment [6] the target is T1, Aurora kinase A (Homo sapiens) (UniProt O14965).
T1 sequence (whole entry): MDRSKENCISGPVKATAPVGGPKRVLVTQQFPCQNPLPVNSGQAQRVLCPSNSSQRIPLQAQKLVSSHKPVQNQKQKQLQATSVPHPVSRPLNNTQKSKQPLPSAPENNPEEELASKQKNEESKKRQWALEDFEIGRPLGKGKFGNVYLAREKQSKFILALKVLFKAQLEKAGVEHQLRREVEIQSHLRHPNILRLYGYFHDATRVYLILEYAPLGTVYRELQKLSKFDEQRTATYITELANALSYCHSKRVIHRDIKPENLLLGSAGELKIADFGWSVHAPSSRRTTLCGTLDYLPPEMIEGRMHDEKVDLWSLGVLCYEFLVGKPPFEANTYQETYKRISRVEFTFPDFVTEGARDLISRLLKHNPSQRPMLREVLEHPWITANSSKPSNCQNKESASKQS

Chain of Glycogen synthase kinase-3 beta (Homo sapiens) (P49841 whole entry, looked up): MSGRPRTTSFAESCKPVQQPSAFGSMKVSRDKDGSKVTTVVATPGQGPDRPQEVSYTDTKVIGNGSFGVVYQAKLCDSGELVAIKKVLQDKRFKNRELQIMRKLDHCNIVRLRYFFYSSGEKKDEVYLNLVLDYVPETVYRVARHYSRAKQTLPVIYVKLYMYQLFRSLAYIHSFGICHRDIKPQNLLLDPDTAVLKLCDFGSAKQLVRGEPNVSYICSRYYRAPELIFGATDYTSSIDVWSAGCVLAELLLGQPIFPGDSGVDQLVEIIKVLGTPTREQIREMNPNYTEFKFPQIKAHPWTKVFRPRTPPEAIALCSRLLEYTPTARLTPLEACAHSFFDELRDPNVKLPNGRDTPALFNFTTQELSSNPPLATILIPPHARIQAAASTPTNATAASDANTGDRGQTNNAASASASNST
Chain of Tyrosine-protein kinase ABL1 (Homo sapiens) (P00519 whole entry): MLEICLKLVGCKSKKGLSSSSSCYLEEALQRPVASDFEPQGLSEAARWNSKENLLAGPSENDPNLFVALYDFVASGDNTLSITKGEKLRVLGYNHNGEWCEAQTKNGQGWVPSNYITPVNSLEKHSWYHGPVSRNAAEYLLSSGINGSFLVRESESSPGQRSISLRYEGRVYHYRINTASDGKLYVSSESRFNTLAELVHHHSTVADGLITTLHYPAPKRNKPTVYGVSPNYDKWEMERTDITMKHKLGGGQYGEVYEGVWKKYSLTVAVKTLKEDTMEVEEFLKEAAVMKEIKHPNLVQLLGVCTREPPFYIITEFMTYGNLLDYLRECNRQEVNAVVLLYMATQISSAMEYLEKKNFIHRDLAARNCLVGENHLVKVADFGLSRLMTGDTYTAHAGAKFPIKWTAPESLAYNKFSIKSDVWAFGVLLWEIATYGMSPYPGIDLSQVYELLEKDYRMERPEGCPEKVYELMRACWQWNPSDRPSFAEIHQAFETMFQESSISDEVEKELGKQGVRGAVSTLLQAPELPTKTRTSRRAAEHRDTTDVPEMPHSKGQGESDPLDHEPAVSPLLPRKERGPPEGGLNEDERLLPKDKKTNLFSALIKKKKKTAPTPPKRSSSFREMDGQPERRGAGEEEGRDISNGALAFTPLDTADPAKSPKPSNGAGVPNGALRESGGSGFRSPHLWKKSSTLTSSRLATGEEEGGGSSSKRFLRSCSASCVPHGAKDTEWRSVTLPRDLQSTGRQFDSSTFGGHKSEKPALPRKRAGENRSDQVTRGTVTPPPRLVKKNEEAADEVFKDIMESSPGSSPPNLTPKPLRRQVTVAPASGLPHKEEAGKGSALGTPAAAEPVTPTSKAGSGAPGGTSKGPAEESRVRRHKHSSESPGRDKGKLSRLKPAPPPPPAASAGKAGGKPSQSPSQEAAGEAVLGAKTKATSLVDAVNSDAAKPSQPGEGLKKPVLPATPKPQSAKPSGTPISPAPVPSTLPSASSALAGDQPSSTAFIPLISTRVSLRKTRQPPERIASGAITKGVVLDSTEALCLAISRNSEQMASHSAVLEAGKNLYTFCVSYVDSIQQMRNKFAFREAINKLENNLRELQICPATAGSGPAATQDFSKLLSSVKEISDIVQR
Chain of Mitogen-activated protein kinase 1 (Homo sapiens) (P28482 whole entry): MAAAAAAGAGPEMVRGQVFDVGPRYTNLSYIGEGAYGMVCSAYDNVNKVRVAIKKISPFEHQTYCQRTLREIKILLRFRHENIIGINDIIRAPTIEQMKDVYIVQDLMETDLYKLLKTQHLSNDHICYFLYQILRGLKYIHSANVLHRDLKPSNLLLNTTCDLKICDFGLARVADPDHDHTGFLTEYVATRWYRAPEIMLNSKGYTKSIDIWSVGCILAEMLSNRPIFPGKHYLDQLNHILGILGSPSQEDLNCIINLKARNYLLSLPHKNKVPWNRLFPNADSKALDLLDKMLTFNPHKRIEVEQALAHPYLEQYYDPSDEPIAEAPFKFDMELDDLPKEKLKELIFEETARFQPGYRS

`CC(=O)O[C@H]1C(=O)[C@@]2(C)[C@H]([C@H](OC(=O)c3ccccc3)[C@]3(O)C[C@H](OC(=O)[C@H](O)[C@@H](NC(=O)c4ccccc4)c4ccccc4)C(C)=C1C3(C)C)[C@]1(OC(C)=O)CO[C@@H]1C[C@@H]2O`: the ΔTm in experiment [1] is 0.38 °C; in experiment [2], 0.99 °C; in experiment [3], -0.22 °C; in experiment [4], -0.02 °C; in experiment [5], 0.57 °C; in experiment [6], -0.14 °C.
For `CC(C)S(=O)(=O)c1ccccc1Nc1nc(N[C@@H]2CCCN(CCCCCCCNC(=O)COc3cccc4c3C(=O)N(C3CCC(=O)N(C)C3=O)C4=O)C2)ncc1Cl` (stereo partly specified), the ΔTm in experiment [1] is 1.22 °C; in experiment [2], 1.08 °C; in experiment [3], 1.07 °C; in experiment [4], 8.52 °C; in experiment [5], 0.83 °C; in experiment [6], 7.69 °C.
Take `CC(C)(C)c1cc(NC(=O)c2csc(Nc3ccccn3)n2)no1`: the ΔTm in experiment [1] amounted to 1.84 °C; in experiment [2] it was 0.49 °C; in experiment [3], 0.84 °C; in experiment [4] it was 0.22 °C; in experiment [5], 0.57 °C; in experiment [6] it was 1.27 °C.
Regarding `CC[C@@H](Nc1c(C#N)c(-c2ccc(-c3cccc(C)c3F)cc2)nc2cnccc12)C(=O)O`, the shift in melting temperature (ΔTm) is 1.07 °C in experiment [1]; -0.82 °C in experiment [2]; -0.63 °C in experiment [3]; 0.06 °C in experiment [4]; -0.07 °C in experiment [5]; 5.1 °C in experiment [6].
Consider `CCO[C@H](COc1ccc(C(F)(F)F)cc1)CSc1ccc(OCC(=O)O)c(C)c1`, for which the thermal shift (ΔTm) in experiment [1] was 0.26 °C; in experiment [2], 0.43 °C; in experiment [3] it was 0.11 °C; in experiment [4] it was -0.41 °C; in experiment [5], 0.32 °C; in experiment [6], -1.04 °C.
In the case of `N#Cc1ccc(C#CC[C@@H](C#N)NC(=O)[C@H]2CCCCN2)cc1F`, the ΔTm in experiment [1] is -0.48 °C; in experiment [2] it was -0.17 °C; in experiment [3], 0.45 °C; in experiment [4], -0.17 °C; in experiment [5], -0.62 °C; in experiment [6], -0.01 °C.
With `COc1ccccc1Nc1nc(-c2nn(Cc3c(F)cc(OCCCO)cc3F)c3ccccc23)ncc1OC`, the ΔTm is 0.26 °C in experiment [1]; -0.43 °C in experiment [2]; -0.21 °C in experiment [3]; -0.64 °C in experiment [4]; 0.16 °C in experiment [5]; -0.7 °C in experiment [6].
Turning to `COc1ccccc1-c1cc(Nc2cccc(CS(N)(=O)=O)c2)ncn1`, the shift in melting temperature (ΔTm) in experiment [1] was 2.06 °C; in experiment [2], 2.08 °C; in experiment [3], -0.11 °C; in experiment [4], 4.1 °C; in experiment [5], -0.04 °C; in experiment [6], 0.53 °C.
On to `CCOCCn1cc(C(=O)Nc2ccc(-n3nc(-c4cccnc4)cc3C(F)(F)F)cn2)ccc1=O`, for which the thermal shift (ΔTm) in experiment [1] was 0.3 °C; in experiment [2], -1.4 °C; in experiment [3], 0.33 °C; in experiment [4], -0.71 °C; in experiment [5], -0.58 °C; in experiment [6], 0.16 °C.
Regarding `Cc1cn([C@@H](C)CC#N)c(=O)c2cc(Cn3nc(C(F)F)cc3Cl)nn12`, the shift in melting temperature (ΔTm) in experiment [1] was 0.12 °C; in experiment [2], -0.57 °C; in experiment [3], -0.18 °C; in experiment [4], -0.66 °C; in experiment [5] it was 0.18 °C; in experiment [6] it was -0.51 °C.
On to `CC(C)c1nc2c(c3c1[C@H](c1ccc(C(F)(F)F)cc1)OC31CCOCC1)[C@H](O)CC(C)(C)C2`, for which the ΔTm in experiment [1] was -0.1 °C; in experiment [2], -0.68 °C; in experiment [3], -0.53 °C; in experiment [4] it was -1.62 °C; in experiment [5], -0.14 °C; in experiment [6], -0.26 °C.
On to `CCc1ccc(-c2ncn(CC3(F)CCN(C)CC3)c2-c2ccnc3[nH]ccc23)nc1`, for which the ΔTm in experiment [1] is 0.05 °C; in experiment [2], 0.87 °C; in experiment [3] it was 0.57 °C; in experiment [4], -0.72 °C; in experiment [5] it was 0.39 °C; in experiment [6], -1.06 °C.
`O=C1Nc2ccc(I)cc2/C1=C/c1cc(Br)c(O)c(Br)c1`: the thermal shift (ΔTm) in experiment [1] was 2.98 °C; in experiment [2], 0.35 °C; in experiment [3] it was 0.18 °C; in experiment [4], -1.46 °C; in experiment [5], 0.48 °C; in experiment [6], -0.27 °C.
For the compound `CCn1c(=O)c2c(C)c(C(=O)N3CCC(O)CC3)sc2n(CCC(F)(F)F)c1=O`, the shift in melting temperature (ΔTm) is 0.35 °C in experiment [1]; 0.49 °C in experiment [2]; 0.3 °C in experiment [3]; -0.42 °C in experiment [4]; 0.14 °C in experiment [5]; 0.03 °C in experiment [6].
On to `CC#CCC(C)[C@H](O)/C=C/[C@@H]1[C@H]2C/C(=C/CCCC(=O)O)C[C@H]2C[C@H]1O` (stereo partly specified), for which the shift in melting temperature (ΔTm) in experiment [1] is -0.29 °C; in experiment [2], 0.41 °C; in experiment [3], 0.31 °C; in experiment [4], -0.77 °C; in experiment [5], 0.12 °C; in experiment [6], -0.07 °C.
In the case of `CS(C)(=O)=Nc1ccc(-c2ccc(-c3nc4[nH]c(O[C@@H]5CO[C@H]6[C@@H]5OC[C@H]6O)nc4cc3Cl)cc2)cc1`, the shift in melting temperature (ΔTm) was 1.8 °C in experiment [1]; 0.06 °C in experiment [2]; 0.3 °C in experiment [3]; -0.22 °C in experiment [4]; 0.83 °C in experiment [5]; 0.34 °C in experiment [6].
Regarding `CN1CC(=O)N(C)c2cnc(Nc3ccc(NC(=O)Nc4cccc(C(=O)O)c4)cc3)nc21`, the ΔTm in experiment [1] was 0.56 °C; in experiment [2], -0.17 °C; in experiment [3], 0.58 °C; in experiment [4], 1.43 °C; in experiment [5], 0.43 °C; in experiment [6], 2 °C.
As to `CC1(C)Oc2ncnc(N)c2N=C1c1ccc([C@H]2CC[C@H](CC(=O)O)CC2)cc1`, the ΔTm is 0.89 °C in experiment [1]; 0.57 °C in experiment [2]; -0.19 °C in experiment [3]; 0.61 °C in experiment [4]; 0.18 °C in experiment [5]; 0.25 °C in experiment [6].
`COc1cc2ncnc(Nc3ccc(F)c(Cl)c3)c2cc1OCCN(C)C[C@H](C)O`: the ΔTm was 2.95 °C in experiment [1]; 0.34 °C in experiment [2]; 1.99 °C in experiment [3]; -0.21 °C in experiment [4]; 0.43 °C in experiment [5]; 0.41 °C in experiment [6].
Take `NC(=O)c1ccccc1Nc1nc(-c2ccc(N3CCOCC3)cc2)cc2ncccc12`: the ΔTm worked out at 7.91 °C in experiment [1]; 1.53 °C in experiment [2]; 3.01 °C in experiment [3]; 2.43 °C in experiment [4]; 0.67 °C in experiment [5]; 10.1 °C in experiment [6].
With `NCc1ccc(OCCCc2sc(-c3ccc4c(c3)/C(=N/Nc3nc5ccccc5s3)CCC4)nc2C(=O)O)cc1`, the ΔTm in experiment [1] was 0.43 °C; in experiment [2], 0.49 °C; in experiment [3], -0.37 °C; in experiment [4] it was -0.12 °C; in experiment [5], -0.02 °C; in experiment [6], 1.25 °C.
With `CCc1nc(C2CCC2)n2nc(-c3ccccc3)[nH]c(=O)c12`, the ΔTm came to 0.18 °C in experiment [1]; 1.98 °C in experiment [2]; 0.4 °C in experiment [3]; 1.45 °C in experiment [4]; 0.11 °C in experiment [5]; 1.13 °C in experiment [6].
As to `CN(C(=O)c1ccccc1)c1ccc2c(c1)[nH]/c(=N\C(=O)c1ccc(Br)s1)n2CCC(N)=O`, the thermal shift (ΔTm) was 3.94 °C in experiment [1]; 0.69 °C in experiment [2]; 6.56 °C in experiment [3]; 0.89 °C in experiment [4]; 0.41 °C in experiment [5]; 3.75 °C in experiment [6].
Take `O=C(NCCN1CCOCC1)c1ccc2nn(CCOc3ccc(Cl)cc3)cc2c1`: the ΔTm in experiment [1] is 0.88 °C; in experiment [2], 0.59 °C; in experiment [3] it was 0.35 °C; in experiment [4] it was -0.24 °C; in experiment [5], 0.56 °C; in experiment [6], 0.05 °C.
Consider `COc1cc2nc(-c3cc(F)ccc3O)nc(N[C@@H]3CNC[C@H]3C(C)(C)O)c2cc1OC`, for which the thermal shift (ΔTm) in experiment [1] is 2.31 °C; in experiment [2], 3.24 °C; in experiment [3] it was 4.64 °C; in experiment [4] it was 3.22 °C; in experiment [5] it was 3 °C; in experiment [6], 3.06 °C.
With `COc1cc(C(N)=O)nc(-c2cccc(C#C[C@]3(O)CCN(C)C3=O)c2)c1`, the ΔTm in experiment [1] was -0.11 °C; in experiment [2] it was 1.02 °C; in experiment [3] it was -0.06 °C; in experiment [4] it was 0.79 °C; in experiment [5], 0.3 °C; in experiment [6], 1.62 °C.
